From PubChem BioAssay (NCI) come the findings set out here.

About 79,000 compounds went through this panel and 15% of them were active in at least one assay; those are over-represented in the sample as a whole. Unmarked numbers belong to inactive results. Calls of active or inactive are those of the source. Rule as the data show it: active = growth inhibition above about 70%; inactive = the rest. Where a SMILES comes first, the peptide text is derived from it. The star is where a group is joined. Cbz = O=C(OCc1ccccc1)*

Experiment [1] in a line: NCI Yeast Anticancer Drug Screen. Data for the rad50 strain (AID 155).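 Also: 0% = growth of vehicle-only cultures of the same strain.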 To be noted: S. cerevisiae rad50 strain growth inhibition, hits give high values; at 50.0 µM unless noted. The method in brief:
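Inhibition values express reduced yeast growth in compound-treated cultures relative to vehicle-treated controls.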

Experiment [2] can be described thus: NCI Yeast Anticancer Drug Screen. Data for the mec2-1 strain (AID 157). As to conditions: S. cerevisiae mec2-1 strain, hits give high values; at 50.0 µM unless noted. In short, it runs like this: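 Each compound was tested on mec2-1 yeast, a strain altered in DNA damage repair or cell cycle control. Growth inhibition is reported relative to vehicle.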
A short description of experiment [3]: NCI Yeast Anticancer Drug Screen. Data for the sgs1 mgt1 strain (AID 161).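 Also: 0% = growth of cultures given vehicle only.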 As to conditions: S. cerevisiae sgs1 mgt1 strain, hits give high values; at 50.0 µM unless noted. In short, it runs like this:
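Read-out: growth inhibition vs vehicle controls. Cells: mutant yeast strain deficient in DNA damage repair.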

Experiment [4] can be described thus: NCI Yeast Anticancer Drug Screen. Data for the cln2 rad14 strain (AID 165).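 Also: 0% = growth equal to vehicle treated cultures.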 As to conditions: S. cerevisiae cln2 rad14 strain, hits give high values; at 50.0 µM unless noted. The method in brief:
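Test compounds were added to cln2 rad14 yeast cultures; inhibition of growth was then determined by comparison with vehicle treatment.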

Experiment [5] in a line: NCI Yeast Anticancer Drug Screen. Data for the bub3 strain (AID 167). As to conditions: S. cerevisiae bub3 mutant strain, hits give high values; at 50.0 µM unless noted. In short, it runs like this: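 Steps: expose the mutant yeast strain to compound; grow alongside vehicle-treated cultures; measure growth; express inhibition against the vehicle cultures.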
The nature of experiment [6]: NCI Yeast Anticancer Drug Screen. Data for the mlh1 rad18 strain (AID 175). To be noted: S. cerevisiae mlh1 rad18 strain growth inhibition, hits give high values; at 50.0 µM unless noted. In short, it runs like this: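 Inhibition values reflect reduced growth of mutant yeast versus vehicle-treated controls following compound exposure; the mutations affect DNA damage repair.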

As for `COC(=O)C(CC(C)C)NC(=O)C(CC(N)=O)NC(=O)C(NC(=O)OCc1ccccc1)C(C)C` (stereo not drawn) (Cbz-Val-Asn-Leu-OMe; configuration not given here), the growth inhibition in experiment [1] is 38.1%; in experiment [2], 24.5%; in experiment [3] it was 8.9%; in experiment [4], 14.7%; in experiment [5] it was 9.3%; in experiment [6], 36.5%.
For `CC1=CC(=O)[C@@H](O)[C@@]2(C)C1C[C@H]1OC(=O)[C@H](C/C=C(/C)C(C)C)[C@H]3C(C)C(O)C4(O)OC[C@@]31C42` (stereo not given in full), the growth inhibition in experiment [1] is 76.8% (active); in experiment [2] it was 77.9% (active); in experiment [3] it was 72% (active); in experiment [4], 81.7% (active); in experiment [5], 80% (active); in experiment [6] it was 76.5% (active).
With `CC1CCCCN1P(c1ccccc1)N1CCCCC1C` (stereo not given), the growth inhibition in experiment [1] is 28.5%; in experiment [2], 16.9%; in experiment [3] it was 18.5%; in experiment [4], 24.1%; in experiment [5] it was 35%; in experiment [6] it was 22.7%.
Consider `O=C1CCC(=O)N1N1C(=O)CCC1=O`, for which the growth inhibition in experiment [1] is -9.65%; in experiment [2], -24.2%; in experiment [3], -10.4%; in experiment [4], 7.05%; in experiment [5], -23.2%; in experiment [6], 3.35%.
In the case of `NC(=S)Nc1ccc(Br)cc1`, the growth inhibition is -0.85% in experiment [1]; 23.6% in experiment [2]; 25.5% in experiment [3]; 34.8% in experiment [4]; -4.05% in experiment [5]; 7.6% in experiment [6].
For `O=C(O)CCC(=O)c1ccc(F)cc1`, the growth inhibition is -20.6% in experiment [1]; -13.7% in experiment [2]; -13.6% in experiment [3]; -0.95% in experiment [4]; -22.6% in experiment [5]; -7.65% in experiment [6].
For `C=CCc1cc(OC)c2c(c1)C(O)CC(c1ccc(OC)c(OC)c1)O2` (stereo not given), the growth inhibition in experiment [1] is 16.5%; in experiment [2], 1.25%; in experiment [3] it was 18.6%; in experiment [4], -14.3%; in experiment [5] it was 22.6%; in experiment [6], -4%.
Take `O=C1CCCN(c2ccccc2)N1`: the growth inhibition was 24.4% in experiment [1]; 24.6% in experiment [2]; 3.3% in experiment [3]; 5.1% in experiment [4]; 31.9% in experiment [5]; -3.8% in experiment [6].
Consider `CN(C)C1=C(Cl)C(=O)C(=O)c2cccnc21`, for which the growth inhibition is 32.3% in experiment [1]; -2.9% in experiment [2]; 21.4% in experiment [3]; 5.2% in experiment [4]; -16.4% in experiment [5]; 38.4% in experiment [6].
For the compound `CC1=CCC(C(C)C)C2CC(C)(O)CCC12` (stereo not given), the growth inhibition was -3.1% in experiment [1]; -1.8% in experiment [2]; 7.15% in experiment [3]; -24.9% in experiment [4]; -4.35% in experiment [5]; 0.95% in experiment [6].
For `CCCOC(=O)c1ccc([N+](=O)[O-])cc1`, the growth inhibition in experiment [1] was 16.4%; in experiment [2], 4.2%; in experiment [3], 14.2%; in experiment [4], 8.75%; in experiment [5], -16.7%; in experiment [6] it was -23.1%.
Consider `Cc1cc(CSC(=N)N)c(CSC(=N)N)cc1C`, for which the growth inhibition is 9.75% in experiment [1]; -3.85% in experiment [2]; -2.45% in experiment [3]; -4.25% in experiment [4]; 4.65% in experiment [5]; 2.05% in experiment [6].
Consider `CC(=O)[CH-]C(=O)c1ccccc1.CC(=O)[CH-]C(=O)c1ccccc1.CC[C@H](/C=C/C(C)[C@H]1CCC2[C@@H]3CC=C4C[C@@H]([O-])CC[C@]4(C)C3CC[C@@]21C)C(C)C.CC[C@H](/C=C/C(C)[C@H]1CCC2[C@@H]3CC=C4C[C@@H]([O-])CC[C@]4(C)C3CC[C@@]21C)C(C)C.Cl.[Ti+4]` (stereo not given in full), for which the growth inhibition in experiment [1] is 8%; in experiment [2], 2.65%; in experiment [3], 19.3%; in experiment [4], -12.1%; in experiment [5], 24.6%; in experiment [6], 9.55%.
`C/C(=N\NC(=O)c1ccncc1)c1cc(Cl)ccc1Cl`: the growth inhibition is 2.9% in experiment [1]; 5.4% in experiment [2]; 4.65% in experiment [3]; 8.15% in experiment [4]; 0.35% in experiment [5]; 8.7% in experiment [6].
In the case of `CC(C)=CCCC(C)CCOc1cccc(C)c1` (stereo not given), the growth inhibition was 3.65% in experiment [1]; 8.3% in experiment [2]; -6.95% in experiment [3]; -37.5% in experiment [4]; 11.6% in experiment [5]; 1.2% in experiment [6].
Consider `O=C(CC1CCCCC1)OCCOCCO`, for which the growth inhibition was -7.9% in experiment [1]; -5.7% in experiment [2]; -27.6% in experiment [3]; 3.35% in experiment [4]; -2.85% in experiment [5]; -3.5% in experiment [6].
As for `CC(=O)Cc1cc(-c2cc(CC(C)=O)nc(N)n2)nc(N)n1`, the growth inhibition in experiment [1] is 1.85%; in experiment [2], 13.3%; in experiment [3], 12.7%; in experiment [4] it was 15.2%; in experiment [5], 1%; in experiment [6], 20.4%.
`CC(C)NC(=O)OCc1c(COC(=O)NC(C)C)c(-c2ccc(F)cc2F)n2c1CCC2`: the growth inhibition in experiment [1] is 12%; in experiment [2] it was 4%; in experiment [3], 10%; in experiment [4], 8.6%; in experiment [5] it was -13.6%; in experiment [6], -12.7%.
As for `O=C1CCCNC(=O)N1`, the growth inhibition in experiment [1] is -11.2%; in experiment [2], 20.1%; in experiment [3], -19.3%; in experiment [4] it was 4.35%; in experiment [5], 1.95%; in experiment [6] it was -5.3%.
Take `O=C(NCc1ccccc1)C(=O)NCc1ccccc1`: the growth inhibition was 4.35% in experiment [1]; -1.85% in experiment [2]; -7.25% in experiment [3]; 3.5% in experiment [4]; -6.9% in experiment [5]; 5% in experiment [6].
